# The source made the active and inactive calls. How the source made its calls: active means hit-call score of the fitted dose curve at least 0.9, where 1 is the maximum; inactive means score below 0.9.
# Target: human PRAK CAMK Kinase, MAPKAPK5 (gene 8550) (UniProt Q8IW41)
# Assay: ERF_TW_ENZ_hMAPKAPK5: Eurofins (ERF) Enzymatic Radiometric [10 uM ATP] LeadHunter Assay for human PRAK CAMK Kinase
# Procedure: ERF_TW_ENZ_hMAPKAPK5 is a biochemical, single-readout assay that uses extracted gene-proteins in a cell-free assay. Measurements were taken 0.5 hour after chemical dosing in a 96-well plate. See PRAK Human CAMK Kinase Enzymatic Radiometric Assay [10 uM ATP], Panlabs.ERF_TW_ENZ_hMAPKAPK5 is an assay component calculated from the ERF_TW_ENZ_hMAPKAPK5 assay. It is designed to measure enzyme activity using a type of enzyme reporter as detected by scintillation counting with radiometry technology.Data from the assay component ERF_TW_ENZ_hMAPKAPK5 was analyzed at the assay endpoint, ERF_TW_ENZ_hMAPKAPK5, in the positive analysis fitting direction relative to DMSO as the negative control and baseline of activity. Using a type of enzyme reporter, loss-of-signal activity can be used to understand changes in enzymatic activity as they relate to gene MAPKAPK5. To generalize the intended target to other relatable targets, this assay endpoint is annotated to the kinase intended target family, where the subfamily is serine/threonine kinase.
# Human recombinant protein kinase PRAK expressed in insect Sf21 cells is used. Test compound is preincubated with 0.44 U/ml enzyme in modified MOPS buffer pH 7.2 for 15 minutes at 37C. […] An aliquot is removed and counted to determine the amount of [32P]PRAK substrate. […]
# human PRAK CAMK Kinase, MAPKAPK5 (gene 8550), sequence (Q8IW41 whole entry, looked up): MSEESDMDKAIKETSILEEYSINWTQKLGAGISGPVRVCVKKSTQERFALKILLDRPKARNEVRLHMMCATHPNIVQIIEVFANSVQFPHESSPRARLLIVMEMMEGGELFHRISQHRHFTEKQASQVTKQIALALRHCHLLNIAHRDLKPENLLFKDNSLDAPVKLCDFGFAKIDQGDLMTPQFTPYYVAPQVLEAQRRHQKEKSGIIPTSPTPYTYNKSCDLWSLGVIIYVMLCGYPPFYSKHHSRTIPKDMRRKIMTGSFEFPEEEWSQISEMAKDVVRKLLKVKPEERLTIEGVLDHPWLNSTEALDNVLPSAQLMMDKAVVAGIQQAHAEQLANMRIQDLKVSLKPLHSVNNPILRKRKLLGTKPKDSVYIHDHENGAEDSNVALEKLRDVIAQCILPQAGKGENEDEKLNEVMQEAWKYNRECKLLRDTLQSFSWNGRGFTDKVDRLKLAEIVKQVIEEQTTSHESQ
row,Compound,AC50
1,O=C(/C=C/c1ccc(O)cc1)CC(=O)/C=C/c1ccc(O)cc1,1.02 µM (active)

# Reference: PubChem BioAssay AID2284104 (EPA ToxCast)
